This is a sample that favours compounds with a hit; in the whole collection about 6.2% have one here.
FMDV antiviral – High Throughput Screening for Foot and Mouth Disease Virus Antivirals. AID 1159524, 2015. Potency, µM (titrated, usually from 57.9 µM), for the others: at the highest dose activity change, negative = inhibition, actives largely listed as inhibitors. FMDV antiviral cell-based qHTS. 1.2% of 410,000 active; calls by dose curve; tested in HEK293T cells; note: read-out not given here; potency is the fitted concentration of half-maximal effect; % is set by controls: 0 for no effect and ±100 for the full control effect; nearly all actives have a fitted effect of over 45% in size
MARV entry inh – qHTS for inhibitors of binding or entry into cells for Marburg Virus | Potency, µM (doses to about 37.8 µM), without a hit: at the highest dose activity change, negative = inhibition, hits mostly inhibitors | Marburg virus pseudotyped entry inhibition, cell reporter | AID 540276, 2011 | 1.8% of 300,000 active; calls by dose curve; tested in HEK293 cells; note: potency is the fitted concentration of half-maximal effect; % is set by controls: 0 for no effect and ±100 for the full control effect
Lassa entry inh – qHTS for Inhibitors of binding or entry into cells for Lassa Virus; Lassa virus pseudotype entry inhibition, cell reporter; Potency, µM (series often up to 37.9 µM), for the others: top-dose activity change, negative = inhibition, most hits filed as inhibitors; 1.2% of 300,000 active; AID 540256, 2011; calls by dose curve; tested in HEK293 cells; note: potency is the fitted concentration of half-maximal effect; % is set by controls: 0 for no effect and ±100 for the full control effect; nearly all actives have a fitted effect of over 50% in size
HCMV inh – qHTS Assay for inhibitors of the human cytomegalovirus (HCMV) | HFF cells, HCMV-luciferase reporter, 72 h; hits give low values | activity change, negative = inhibition, % at 57.5 µM | 4.5% of 410,000 active | AID 1259415, 2018; in the data active = activity change below about -60%; inconclusive = no clear call, values can overlap the other calls; inactive = above about -39%; note: % is set by controls: 0 for no effect and ±100 for the full control effect
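Two-dose cell screen: HFF monolayers treated with compounds and infected with luciferase-expressing HCMV at 1 PFU/cell, 72 h at 37C, then lysed for luciferase measurement.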
HeLa G2M arrest – Cell cycle validation with wells to cells screening paradigm; shares compounds with MARV entry inh; HeLa cell cycle G2/M arrest, Hoechst DNA content imaging; Potency, µM, usual class: inhibitors; 60% of 25 active; AID 2441, 2010
WI-38 cytotox – High Content Assay for Compounds that inhibit the Assembly of the Perinucleolar Compartment: WI-38 Cytotoxicity; shares compounds with MARV entry inh; WI-38 normal lung fibroblasts, ATPLite luminescence ATP viability, 24 h; Potency, µM (top dose mostly 46.1 µM), inactives show top-dose activity change, negative = cytotoxicity, actives largely listed as inhibitors; 120 tested, under 10 active
PNC inh conf – High Content Assay for Compounds that inhibit the Assembly of the Perinucleolar Compartment: Confirmation of PNC Inhibition | shares compounds with MARV entry inh | PC3M PTB-GFP, PNC prevalence imaging, 16 h | Potency, µM (top dose mostly 46.1 µM), inactives show top-dose activity, negative = PNC inhibition, most hits filed as inhibitors | 50% of 120 active | AID 2730, 2010
PC3M caspase – High Content Assay for Compounds that inhibit the Assembly of the Perinucleolar Compartment: PC3M Caspase 3/7 Activation | PC3M-GFP caspase 3/7 activation, luminescence, 24 h | activity change, positive = activation, % at 46.1 µM | shares compounds with MARV entry inh | 120 tested, under 10 active | AID 2731, 2010
* hit, by the source's call; ? = inconclusive; · = not tested or not shown; [ ] = remark or other dose. Unless noted, calls come from the whole dose curve; as a rule, active = well fitted curve in the direction sought with a large enough effect; inconclusive = small, poorly fitted or top-dose-only effect, or another doubt; inactive = no such curve, though single readings can be large; an effect the other way counts as inactive or inconclusive.

SMILES	FMDV antiviral	MARV entry inh	Lassa entry inh	HCMV inh	WI-38 cytotox	PNC inh conf	PC3M caspase	others
O=C(NCc1ccco1)C1CCN(Cc2ccc(F)cc2)CC1	-13%	2%[46.1 µM]	15%	2	-6%	-6%	-2
c1ccc2c(c1)[nH]c1cnccc12	-16%	-33%	17%	-30	·	·	·
O=C(NC(Cc1c[nH]c2ccccc12)C(=O)Nc1ccc(OC(F)(F)F)cc1)c1cccs1 (stereo not given)	?	2.6µM*	2.1µM*	-97*	-10%	7.1µM*	-3
O=C(COC(=O)Cc1ccc(Br)cc1)NCC1CCCCC1	-14%	5%[46.1 µM]	25%[46.1 µM]	?	·	·	·
COc1ccc(OC)c(NC(=O)c2ccc(OCC(=O)N3CCOCC3)c(OC)c2)c1	-11%	12%[46.1 µM]	-1%	19	·	·	·
CCN=c1scc(-c2ccccc2)n1/N=C/c1ccccn1	?	?	1.5µM*	·	16µM*	4µM*	-24
COc1ccccc1CCNC(=O)C(=O)c1cn(CC(=O)N2CCOCC2)c2ccccc12	17%	17%[46.1 µM]	6%[46.1 µM]	4	·	·	·
O=C(OCc1cn([C@@H]2C[C@H](c3ccccc3)N(C(=O)c3cccs3)C[C@H]2O)nn1)c1ccccc1	0%	·	·	19	·	·	·
CN(C)c1nc(OCCNC(=O)COc2ccccc2Cl)nc(N(C)C)n1	-19%	-13%	-18%	-4	2%	?	-4
CC1=CC(C)(C)Nc2ccc(OS(=O)(=O)c3ccc(C)cc3)cc21	-23%	-17%	-14%	-37	·	·	·
CC1=CC(=O)C=C/C1=C(/c1ccc(O)cc1C)c1ccccc1S(=O)(=O)O	-9%	·	·	-5	·	·	·
COc1ccc(-c2nnn(CC(=O)N3CCN(c4ccccc4OC)CC3)n2)cc1OC	-24%	?	?	-35	·	·	·
O=C(COC(=O)Cc1ccsc1)NCC1CCCCC1	-2%	3%[46.1 µM]	-4%	15	-9%	-13%	0
O=C(Cc1cccs1)Nc1nc2c(s1)CCCC2	0%	0.58µM*	2.6µM*	-73*	8%	8.9µM*	-17
Cc1ccccc1-c1nc2ccccc2c(=O)n1C	-10%	5%	-5%	-8	·	·	·
C=CCN=c1scc(-c2ccccc2)n1/N=C/c1ccccn1	10%	2.8µM*	?	-99*	?	2µM*	-15
CC(=O)Nc1ccc(S(=O)(=O)Oc2ccc3c(c2)C(C)=CC(C)(C)N3)cc1	·	?	0.82µM*	·	-10%	5µM*	-5
COC(=O)c1c(-c2ccccc2)csc1NC(=O)c1c(-c2ccccc2)noc1C	?	1µM*	0.89µM*	-79*	13%	4µM*	1
Cc1nc2ccccc2c(=O)n1/N=C/c1ccccn1	·	18%	26%	?	·	·	·
Cc1cccc(/C=C(\c2nc3ccccc3[nH]2)S(=O)(=O)c2ccccc2)c1	8.9µM*	13µM*	?	-98*	?	22µM*	-10
O=C(NCc1ccco1)C1CCCCC1	-18%	-6%	6%	?	·	·	·
CC1=C2C3OC(=O)C(C)[C@@H]3CC[C@](C)(O)C2C2C3C4C5(C12)[C@H]1OC(=O)[C@@H](C)C1CC[C@]4(C)O[C@]5(C)[C@@H]3O (stereo not given in full)	-1%	-3%	0%	-16	·	·	·
Cc1ccc(-n2cc(-c3ccccc3)c3c(NN4CCOCC4)ncnc32)cc1	-21%	3%	-9%	?	16%	-20%	-2
COc1cc([C@@H]2c3cc4c(cc3[C@H](O)C3COC(=O)[C@@H]32)OCO4)cc(OC)c1OC (stereo not given in full)	·	?	?	·	·	·	·	HeLa G2M arrest=0.022*
COc1cccc(CNc2cccc3cccnc23)c1O	20%	17%	-19%	27	-9%	7%	1
SMILES	FMDV antiviral	MARV entry inh	Lassa entry inh	HCMV inh	WI-38 cytotox	PNC inh conf	PC3M caspase	others
Cc1cc(SCC(=O)c2cc(C)n(C)c2C)nc2ccccc12	-8%	?	?	-21	-11%	?	5
CSc1nnc2c3ccccc3n(CCc3ccccc3)c2n1	?	0.58µM*	1µM*	-98*	-4%	5µM*	-1
Cc1cccc(-n2c(SCC(=O)Nc3ncc(Cl)cc3Cl)nc3ccccc32)c1	0%	1.2µM*	0.82µM*	-99*	-15%	5µM*	-4
COc1ccc(CN2Cc3cccc4c3[C@@H](CC2=O)[C@H](O)[C@H](O)C4)cc1	0%	·	·	-1	·	·	·
Cc1cc(SCC(=O)O)nc2ccccc12	-16%	?	17%	11	·	·	·
Cc1c2ccncc2c(C)c2c1[nH]c1ccccc12	-21%	4.1µM*	6.5µM*	·	-6%	?	3	HeLa G2M arrest=?
CC12CCC(C(=O)NC(c3ccccc3)c3ccccc3)(OC1=O)C2(C)C (stereo not given)	?	1%	?	61	-10%	15%	-1
CSc1nnc2c3ccccc3n(Cc3ccccc3)c2n1	-47%	-4%	-6%	-23	·	·	·
N=c1scc(-c2ccccc2)n1/N=C/c1ccco1	33%	?	-19%	8	·	·	·
CNC(=O)N(O)C1N(NC(=O)Nc2cccc3ccccc23)C(=S)SC1(C)C (stereo not given)	-14%	4%	-12%	-29	·	·	·
Cc1ccc(NC(=S)c2nc3ccccc3[nH]2)c(C)c1	-52%	?	?	50	·	·	·
COC(=O)c1ccc(C)c(NC(=O)c2c(-c3ccccc3)noc2C)c1	·	-22%	-8%	-9	·	·	·
COc1ccc(-c2csc(NC(=O)c3ccc(OCC(=O)N4CCOCC4)c(OC)c3)n2)cc1	?	?	?	-24	2%	?	-8
CCOc1ccc(CN(C)CC(=O)Nc2cc(OC)c([N+](=O)[O-])cc2C)cc1	?	8%	0%	11	-22%	-20%	-8
CC(C)(C)c1nc(SCC(=O)Nc2nc3c(s2)CCCC3)c2ccccc2n1	·	1µM*	1µM*	-61*	-5%	7.1µM*	-11
CC1CN(S(=O)(=O)c2ccc(C(=O)N3c4ccccc4CC3C)cc2)CC(C)O1 (stereo not given)	-5%	16%	-1%	-3	·	·	·
CN(C)c1ccc(CNC(=O)c2ccc3c(c2)N(C)C(=O)C2CCCCN32)cc1 (stereo not given)	5%	·	29%[46.1 µM]	-22	·	·	·
COc1ccc(C(CNC(=O)c2ccc(N3CCCC3=O)cc2)N(C)C)cc1 (stereo not given)	-19%	-10%	-12%	-18	·	·	·

Screening data (PubChem BioAssay)
